Screens deposited in PubChem BioAssay by National Center for Advancing Translational Sciences (NCATS).
DT40 TDP1 CPT – DT40-hTDP1 cell growth loss with CPT; chicken DT40 Tdp1-/-;hTDP1 cells + 20 nM CPT, ATP luminescence, 48 h; Potency, µM (titrated, usually from 46.2 µM), for the others: at the top dose activity change, negative = growth inhibition, hits mostly inhibitors; 12% of 420,000 active; note: nearly all actives have a fitted effect of over 55% in size
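Chicken DT40 Tdp1-/- cells stably complemented with human TDP1 were seeded at 400 cells/well in medium containing 20 nM camptothecin, exposed to pin-transferred compounds, and grown at 37 °C for at least 48 hr. Viability was read as ATP luminescence.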
VDR inhibitor – inhibitors of human vitamin D receptor. AID 504847. VDR-SRC2-3 peptide fluorescence polarization, 2 h. 0.93% of 400,000 active. P11473. Potency, µM, without a hit: max response, negative = inhibition, usual class: inhibitors
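Compounds are added to VDR with labelled SRC2-3 coactivator peptide and held 2 h at room temperature. Inhibition of the VDR–peptide interaction is then read as a change in fluorescence polarization.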
KAT2A inh – inhibitors of human GCN5L2 histone acetyltransferase | Q92830 | GCN5L2 HAT assay, ThioGlo1 CoA-SH fluorescence | Potency, µM (titrated, usually from 58.9 µM), for the others: at the highest dose activity change, negative = inhibition, hits mostly inhibitors | 0.21% of 390,000 active | AID 504327
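qHTS, 1536-well. 20nM enzyme, pH 7.5 HEPES/EDTA/Tween-20 buffer; 15 min compound preinc., RT. Start: 75uM H3(1-25), 70uM AcCoA, 50uM ThioGlo1. Read Ex340/Em540 at t=0 (autofluorescence flag) and t=20 min.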
PLK1 PBD block – inhibitors of human PLK1 polo-box domain binding. P53350. Plk1 PBD binding of FITC phosphopeptide, fluorescence polarization. Potency, µM, for inactives: max response, negative = inhibition, hits mostly inhibitors. 2.8% of 360,000 active. AID 720504; note: series mostly up to about 57 µM; nearly all actives have a fitted effect of over 65% in size
Target sequence (P53350 whole entry, looked up, the tested form may be a part): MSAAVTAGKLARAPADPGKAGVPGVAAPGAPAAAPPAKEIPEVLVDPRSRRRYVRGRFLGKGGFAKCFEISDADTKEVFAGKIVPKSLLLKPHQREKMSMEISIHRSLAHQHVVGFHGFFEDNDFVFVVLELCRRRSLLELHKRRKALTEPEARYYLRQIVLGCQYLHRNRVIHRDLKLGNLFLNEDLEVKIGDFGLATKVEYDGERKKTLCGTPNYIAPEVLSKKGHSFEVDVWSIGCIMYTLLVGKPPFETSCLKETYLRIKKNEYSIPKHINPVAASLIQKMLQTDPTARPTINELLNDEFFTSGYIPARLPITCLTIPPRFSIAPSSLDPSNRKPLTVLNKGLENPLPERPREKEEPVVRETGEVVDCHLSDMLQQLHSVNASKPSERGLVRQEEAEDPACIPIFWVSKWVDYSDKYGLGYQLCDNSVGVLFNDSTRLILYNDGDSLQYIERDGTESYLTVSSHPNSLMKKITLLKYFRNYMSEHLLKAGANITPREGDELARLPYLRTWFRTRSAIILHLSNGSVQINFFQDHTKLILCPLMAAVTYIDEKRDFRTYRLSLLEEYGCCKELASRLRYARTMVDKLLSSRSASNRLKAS
TDP1 cell noCPT – qHTS for Inhibitors of human tyrosyl-DNA phosphodiesterase 1 (TDP1): qHTS in cells in absence of CPT | Potency, µM (top dose mostly 46.2 µM), for the others: at the highest dose activity change, negative = growth inhibition, actives largely listed as inhibitors | DT40 Tdp1-/- hTDP1 cells, no CPT, ATP luminescence, 48 h | 15% of 420,000 active | AID 686978, 2013; note: nearly all actives have a fitted effect of over 55% in size
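Readout: luminescence from CellTiter-Glo after 30 min in the dark at RT. Cells: DT40 Tdp1-/- with stable hTDP1, 400/well. Exposure: compounds alone, ≥48 hr, 37 °C.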
TDP1 block – inhibitors of human tyrosyl-DNA phosphodiesterase TDP1; Q9NUW8; recombinant TDP1, AlphaScreen DNA substrate cleavage; Potency, µM (highest dose often 130 µM), for inactives: top-dose activity change, negative = inhibition, actives largely listed as inhibitors; 0.28% of 350,000 active; AID 485290; note: nearly all actives have a fitted effect of over 40% in size
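Tdp1 1 nM final; 15 min RT w/ cpd; substrate 15 nM, 5 min; beads 10 ug/ml, 10 min; AlphaScreen read. Neg ctrl: no enzyme.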
Numbers without * were called inactive; u = inconclusive; x = no result shown; [ ] = remark or other dose. Only some compounds are listed: those with a hit (about 18% of all), similar ones and a draw of the others. Calls come from the whole dose curve; as a rule, active = well fitted curve in the direction sought with a large enough effect; inconclusive = small, poorly fitted or top-dose-only effect, or another doubt; inactive = no such curve, though single readings can be large; an effect the other way counts as inactive or inconclusive. % is set by controls: 0 for no effect and ±100 for the full control effect; potency is the fitted concentration of half-maximal effect.

SMILES	DT40 TDP1 CPT	VDR inhibitor	KAT2A inh	PLK1 PBD block	TDP1 cell noCPT	TDP1 block
Cc1ccc(S(=O)(=O)NCCc2cc3ccc(C)cc3[nH]c2=O)cc1	-22.8%	13.0%	-6.9%	-4.2%	-25.5%	x
Brc1ccc2nc(-c3ccccc3)c(Cc3ccsc3)n2c1	25.9µM*	x	x	u	23.1µM*	x
CCOC(=O)c1c(NC(=O)COc2ccc(F)cc2)sc2c1CCC(C)C2 (centres undefined)	-24.2%	u	-2.0%	x	u	0.4%[12.3 µM]
O=C(O)c1ccccc1-c1ccccc1C(=O)Nc1ccc(-c2nc3cc(Cl)ccc3o2)cc1	-2.7%	-26.8%	-20.8%	21.2µM*	u	7.5%
CO[C@@H]1[C@@H](O[C@@H]2O[C@H](C)[C@@H](O[C@H]3C[C@@](C)(O)[C@@H](O)[C@H](C)O3)[C@H](N(C)C)[C@H]2O)[C@@H](CC=O)C[C@@H](C)[C@@H](O[C@@H]2CC[C@H](N(C)C)[C@@H](C)O2)/C=C/C=C/C[C@@H](C)OC(=O)C[C@H]1O	-28.6%[21.1 µM]	x	x	x	-8.0%[21.1 µM]	x
CC1(C)CC(=O)c2c(O)c(-c3ccccc3)c(=O)n(-c3ccccc3)c2C1	-6.3%	-21.6%	2.5%	-15.6%	4.5%	2.5%
N#Cc1c2n(c3c(=O)n(Cc4ccccc4Cl)cnc13)CCCCC2	18.4µM*	2.5%	0.1%	0.8%	u	6.0%
Cc1ccc(C(=O)NCCCN2CCN(CCCNC(=O)c3ccc(C)cc3)CC2)cc1	-15.3%	1.6%	x	4.8%	2.0%	x
COc1ccc(S(=O)(=O)N2CCC(C(=O)NCc3cccnc3)CC2)cc1OC	9.9%	4.0%	-6.8%	-2.0%	-7.6%	4.47µM*
CCCCn1c(SCC(=O)N2CCC(C)CC2)nc2ccsc2c1=O	u	5.1%	-8.7%	-3.9%	14.6µM*	5.7%
Cc1nc2c(C(=O)NCCc3ccc(Cl)cc3)c[nH]n2c(=O)c1Cc1ccccc1F	-5.6%	-23.2%	u	x	-8.6%	10.9%
O=C(c1cc(-c2ccc3c(c2)OCO3)on1)N1CCN(c2ccccc2)CC1	1.4%	-0.4%	-10.9%	2.9%	-11.6%	1.9%
COc1ccccc1-c1ccc2c(c1)C(C)(Cc1cc(Cl)ccc1C(F)(F)F)C(=O)N2 (centres undefined)	u	x	x	-14.8%	u	x
O=C(COC(=O)Cc1n[nH]c(=O)c2ccccc12)Nc1ccc(Cl)cn1	-22.2%	3.7%	-1.1%	-3.2%	2.4%	-2.4%
CC(C)(C)c1ccc(S(=O)(=O)N2CCC(O)(c3ccc(Cl)cc3)CC2)cc1	u	-13.8%	-1.6%	-4.5%	18.4µM*	2.5%
COC(=O)c1c(N)n(-c2ccc(NC(C)=O)cc2)c2nc3ccccc3nc12	23.1µM*	-10.9%	-6.5%	-6.0%	20.6µM*	2.4%
CCCOc1nc(N)c(C#N)c(-c2ccccc2F)c1C#N	16.4µM*	5.4%	-3.5%	3.5%	u	-1.1%
CCc1ccc(NC(=O)c2ccc3c(c2)nnn3CC)cc1	9.8%	1.2%	3.6%	x	u	5.3%
Cc1ccn2c(Nc3c(C)cccc3C)c(-c3ccc(Cl)s3)nc2c1	13µM*	-5.4%	-11.0%	x	18.4µM*	0.0%[12.3 µM]
COc1cccc(CNC(=O)CSc2ncc(S(=O)(=O)c3ccc(C)c(Cl)c3)c(=O)[nH]2)c1	x	13.6%	-1.2%	x	x	4.1%
COCC(C)n1c(C)cc(C(=O)CSc2nc(C)c(C)c(C)n2)c1C (centres undefined)	u	-4.7%	-19.3%	-17.7%	14.6µM*	x
CCC(Sc1nnc2c3ccccc3n(CC)c2n1)C(=O)Nc1ccc(NC(C)=O)cc1 (centres undefined)	u	3.8%	-7.5%	x	20.6µM*	1.1%
NC1CCN(c2c(F)cc3c(=O)c(C(=O)O)cn(C4CC4)c3c2Cl)C1 (centres undefined)	7.31µM*	-17.8%	-14.0%	-3.6%	6.51µM*	0.0%
CCOc1cccc2sc(=NC(=O)c3ccco3)n(CC(=O)OC)c12	u	25.4%	-6.2%	-21.7%	14.6µM*	0.0%
O=C(Cn1ncn2cccc2c1=O)N1CCCCC1	5.3%	2.2%	3.6%	-1.7%	-0.2%	-4.7%
SMILES	DT40 TDP1 CPT	VDR inhibitor	KAT2A inh	PLK1 PBD block	TDP1 cell noCPT	TDP1 block
Cc1ccc2cc(C=C(C#N)C#N)c(N3CCCCC3)nc2c1	u	u	-7.9%	u	u	2.9%
O=C(c1cc(-c2ccc(O)cc2)on1)N1CCN(c2ccc(F)cc2)CC1	20.6µM*	-19.0%	-17.3%	2.2%	u	x
O=C(O)c1cccc(CSc2nc(-c3ccc(Cl)cc3)cc(C(F)(F)F)n2)c1	-20.7%	u	-25.2%	26.7µM*	-19.3%	7.8%
COC(=O)c1cc(NC(=O)C(C)c2ccc(CC(C)C)cc2)ccc1O (centres undefined)	20.6µM*	15.2%	2.2%	-2.3%	u	-4.8%
Cc1ccc(C)c(C(=O)c2ccccc2NC(=O)c2ccccn2)c1	16.4µM*	-2.4%	-4.4%	4.3%	9.2µM*	-5.1%
Clc1ccccc1-c1nn2c(-c3ccncc3)nnc2s1	16.4µM*	u	-2.3%	23.8µM*	23.1µM*	-3.3%
CC(=O)Nc1cccc(C(=O)Nc2cc(C(F)(F)F)ccc2-n2cncn2)c1	u	x	x	-6.6%	u	x
CC(C)NC(=O)N(C)C[C@H]1Oc2cc(C#Cc3ccc(F)cc3)ccc2S(=O)(=O)N([C@H](C)CO)C[C@H]1C	23.1µM*	x	x	-23.3%	u	x
CCc1ccc(NC(=O)c2cc(Br)ccc2Br)cc1	x	x	-0.8%	x	x	3.0%
CCOc1ccc(NC(C)c2cc(Cl)ccc2O)cc1 (centres undefined)	-8.2%	0.7%	-5.4%	-2.8%	-19.7%	10.3%
Cc1sc2ncn(CCn3cnc4sc(C)c(C)c4c3=O)c(=O)c2c1C	u	-3.6%	4.4%	-6.3%	20.6µM*	-3.3%
COc1ccc(NC(=O)c2c(C)oc3ccc(O)c(CN4CCCC(C)C4)c23)cc1Cl (centres undefined)	23.1µM*	13.4%	-0.3%	x	16.4µM*	8.6%
COC(=O)c1ccc(C23CC4(C2)[C@H](CN(Cc2cccnc2)[C@@H]4c2ccccc2)C3c2ccccc2)cc1 (some centres undefined)	23.1µM*	-17.0%	-12.8%	5.6%	23.1µM*	11.1%
CC(C)CSc1nnc2[nH]c(=O)cc(N)n12	-12.4%	-10.2%	-1.0%	-6.8%	-1.2%	0.0%
COc1ccccc1NC(=O)CN1CCC(n2c(C)nc3cc(F)ccc32)CC1	u	-4.5%	-0.1%	4.4%	23.1µM*	9.0%
